JMJD2A Tudor inh: qHTS Assay for Inhibitors of JMJD2A-Tudor Domain; Lysine-specific demethylase 4A (Homo sapiens), O75164; AlphaScreen JMJD2A-Tudor / H3K4me3 peptide binding; Potency, µM (series often up to 114 µM), for the others: at the highest dose activity change, negative = inhibition, usual class: inhibitors; 4.4% of 390,000 active; AID 504339, 2011; also: potency is read from the fitted curve at half-maximal effect; % is scaled to controls: 0 for no effect and ±100 for the full control effect; nearly all actives have a fitted effect of over 50% in size
G9a inh: qHTS Assay for Inhibitors of Histone Lysine Methyltransferase G9a; Histone-lysine N-methyltransferase EHMT2 (Homo sapiens), Q96KQ7; G9a H3K9 monomethylation, AlphaScreen, 2 h; Potency, µM (doses to about 102 µM), without a hit: top-dose activity, negative = inhibition, most hits filed as inhibitors; 8.8% of 350,000 active; AID 504332, 2011; also: potency is read from the fitted curve at half-maximal effect; % is scaled to controls: 0 for no effect and ±100 for the full control effect; nearly all actives have a fitted effect of over 75% in size
Target sequence (Q96KQ7 913-1193 limits assumed): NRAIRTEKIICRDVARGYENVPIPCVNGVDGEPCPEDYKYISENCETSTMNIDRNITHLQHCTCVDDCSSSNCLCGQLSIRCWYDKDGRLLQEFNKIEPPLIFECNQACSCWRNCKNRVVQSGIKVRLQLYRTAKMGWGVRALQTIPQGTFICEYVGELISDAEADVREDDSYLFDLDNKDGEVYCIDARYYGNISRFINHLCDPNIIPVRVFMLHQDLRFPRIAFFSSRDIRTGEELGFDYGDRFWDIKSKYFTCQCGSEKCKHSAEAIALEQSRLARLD
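Methyltransferase reactions run at room temperature for 2 h (20 nM enzyme, 500 nM biotin-H3K9 peptide, 20 uM SAM) after a 15 min compound preincubation; product detected by AlphaScreen beads and anti-H3K9me1 antibody.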
CtBP-E1A inh: qHTS Assay for Inhibitors of the CtBP/E1A Interaction; CtBP / adenovirus E1A interaction (AlphaScreen); AlphaScreen GST-E1A/His-CtBP binding, 1536-well; hits give low values; activity change, % (test concentration not listed); 0.49% of 340,000 active; in the data active = activity change below about -65%; inconclusive = mostly about -30% to -63%; also: % is scaled to controls: 0 for no effect and ±100 for the full control effect
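GST-E1A and His-tagged CtBP (125 nM each as 5X stock) were preincubated with pin-transferred compound for 2 h at 37 °C in the dark, then glutathione donor and nickel acceptor beads were added for 1 h before AlphaScreen reading.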
Six1-Eya2 blk: qHTS Assay for Inhibitors of the Six1/Eya2 Interaction; Homeobox protein SIX1 (Homo sapiens) + Protein phosphatase EYA2 (Homo sapiens), …; AlphaScreen GST-Six1/His-Eya2 binding, biochemical; hits give low values; activity change, % (no concentration beside the values); 0.56% of 360,000 active; in the data active = activity change below about -65%; inconclusive = mostly about -30% to -63%; also: % is scaled to controls: 0 for no effect and ±100 for the full control effect
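GST-Six1 + His-Eya2 (5X stock: 250/500 nM); Tris pH 8.0, 300 mM NaCl, 0.05% BSA, 0.02% Tween 20; GSH donor/Ni acceptor beads; 1 h 37 °C dark; AlphaScreen readout.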
BAZ2B inh: qHTS Assay for Inhibitors of BAZ2B; Bromodomain adjacent to zinc finger domain protein 2B (Homo sapiens), Q9UIF8; AlphaScreen BAZ2B-H3K14Ac peptide displacement; Potency, µM (highest dose often 114 µM), for inactives: at the top dose activity change, negative = inhibition, usual class: inhibitors; 4.4% of 360,000 active; also: potency is read from the fitted curve at half-maximal effect; % is scaled to controls: 0 for no effect and ±100 for the full control effect; nearly all actives have a fitted effect of over 60% in size
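BAZ2B 50 nM plus b-H3(5-23)K14Ac 50 nM, PBS pH 7.4/0.01% Tween-20, 30 min RT; compound added (max 110 uM), 30 min RT; streptavidin donor/Ni-chelate acceptor beads 10 ug/mL final, 20 min dark; AlphaScreen read.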
HP1b binding inh: HTS for Inhibitors of HP1-beta Chromodomain Interactions with Methylated Histone Tails; AID 540317, 2011; AlphaScreen HP1-beta / biotin-H3K9me3 peptide binding; 0.56% of 390,000 active; Potency, µM (titrated, usually from 114 µM), for inactives: top-dose activity change, negative = inhibition, actives largely listed as inhibitors; Chromobox protein homolog 1 (Homo sapiens), P83916; also: potency is read from the fitted curve at half-maximal effect; nearly all actives have a fitted effect of over 70% in size
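HP1-beta protein (50 nM final) preincubated 30 min at room temperature with biotinylated H3(1-18)K9me3 peptide (50 nM) in PBS pH 7.4, 0.01% Tween-20, then compound added for 30 min. AlphaScreen streptavidin donor/nickel chelate acceptor beads (10 ug/mL final), 30 min dark, luminescence read.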
JMJD2E inh-1: Inhibitors of Human Jumonji Domain Containing 2E (JMJD2E): 8HQs - Round 1 | Potency, µM (highest dose often 57 µM), for inactives: at the highest dose activity, negative = inhibition, most hits filed as inhibitors | shares compounds with BAZ2B inh | 89% of 130 active | JMJD2E demethylase, FDH-coupled NADH fluorescence
Target sequence (B2RXH2 1-337 limits assumed): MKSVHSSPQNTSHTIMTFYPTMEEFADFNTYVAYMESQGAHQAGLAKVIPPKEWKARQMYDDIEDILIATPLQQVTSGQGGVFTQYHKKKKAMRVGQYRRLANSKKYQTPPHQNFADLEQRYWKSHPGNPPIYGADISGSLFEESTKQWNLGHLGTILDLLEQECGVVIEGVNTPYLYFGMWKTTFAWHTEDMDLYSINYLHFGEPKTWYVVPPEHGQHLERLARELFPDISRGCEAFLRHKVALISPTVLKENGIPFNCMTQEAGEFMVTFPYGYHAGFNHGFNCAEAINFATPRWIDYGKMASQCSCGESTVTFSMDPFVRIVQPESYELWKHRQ
JMJD2E inh-2: Confirmation qHTS Assay for Inhibitors of Human Jumonji Domain Containing 2E (JMJD2E); shares compounds with JMJD2A Tudor inh; 93% of 140 active; Recombinant JMJD2E, FDH-coupled NADH fluorescence (FDH is formaldehyde dehydrogenase); Potency, µM (doses to about 56.8 µM), inactives show top-dose activity change, negative = inhibition, most hits filed as inhibitors
FDH inh: Counterscreen for JMJD2E Inhibitors: qHTS Assay for Inhibitors of Formaldehyde Dehydrogenase (FDH) | shares compounds with JMJD2A Tudor inh | FDH enzyme assay, NADH fluorescence kinetic | Potency, µM (highest dose often 56.7 µM), for the others: top-dose activity, negative = inhibition, actives largely listed as inhibitors | 10% of 140 active | AID 2680, 2010
JMJD2E MALDI inh: MALDI-TOF-MS Assay for Inhibitors of Human Jumonji Domain Containing 2E (JMJD2E) | shares compounds with JMJD2A Tudor inh | 90% of 45 active | Potency, µM, hits mostly inhibitors | AID 2688, 2010 | recombinant JMJD2E demethylation, MALDI-TOF-MS;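 active = compounds whose IC50 for blocking JMJD2E demethylation is below 100 µM; inconclusive = dose dependent effect but IC50 above 100 µM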
Starred values were filed as active, the others as inactive; [ ] = remark or other dose. Sampled rows, rich in hits. Any-hit rate of the full collection: about 10%. Unless noted, calls follow the shape of the dose curve; as a rule, active = well fitted inhibition curve with a large enough effect; inconclusive = small, poorly fitted or top-dose-only effect; inactive = no such curve, though single readings can be large or run the other way.

Screening COc1cc(-c2noc(CSc3nc(-c4ccccc4)cc(=O)[nH]3)n2)cc(OC)c1OC returned JMJD2A Tudor inh -18%, G9a inh -16%[59 µM], BAZ2B inh 2% and HP1b binding inh 23%[57 µM].
`Oc1ccc(Nc2ccccc2F)c2cccnc12` gave JMJD2A Tudor inh 22µM*, JMJD2E inh-1 7.1µM*, JMJD2E inh-2 7.1µM*, FDH inh -18% and JMJD2E MALDI inh 22*.
C=CCn1c(C)cc(C(=O)COC(=O)/C=C/c2c(C)nn(C3CCS(=O)(=O)C3)c2Cl)c1C (stereo not drawn) was read as JMJD2A Tudor inh inconclusive, G9a inh inconclusive, CtBP-E1A inh -7, Six1-Eya2 blk -19, BAZ2B inh inconclusive and HP1b binding inh -29%.
For O=S(=O)(Nc1ccc(O)c2ncccc12)c1ccccc1F the results were JMJD2A Tudor inh 25µM*, JMJD2E inh-1 6.5µM*, JMJD2E inh-2 6.5µM*, FDH inh -18% and JMJD2E MALDI inh 4.4*.
`CN(C)c1cnc2c(O)cccc2c1` gave JMJD2E inh-1 20µM*, JMJD2E inh-2 18µM* and FDH inh -27%.
`Oc1ccc(/C=C/c2ccccc2)c2cccnc12` gave JMJD2A Tudor inh inconclusive, JMJD2E inh-1 10µM*, JMJD2E inh-2 4.1µM*, FDH inh -27% and JMJD2E MALDI inh 24*.
`Oc1cccc2cc(CNc3ccccc3F)cnc12` gave JMJD2E inh-1 inconclusive, JMJD2E inh-2 3.2µM* and FDH inh -18%.
Screening CN(C)CCCNc1cc(O)c2ncccc2c1 returned JMJD2A Tudor inh 35µM*, G9a inh inconclusive, BAZ2B inh 8.9µM*, HP1b binding inh -1%, JMJD2E inh-1 28µM*, JMJD2E inh-2 28µM*, FDH inh -18% and JMJD2E MALDI inh inconclusive.
Screening Cc1ccc(O)c(C=Nc2cc(C)ccc2O)c1 returned JMJD2A Tudor inh -24%, G9a inh -17%[59 µM], CtBP-E1A inh -3, Six1-Eya2 blk 1, BAZ2B inh -8% and HP1b binding inh 15%.
Screening COc1ccc(N=Cc2oc3ccc4ccccc4c3c2O)cc1 returned JMJD2A Tudor inh -24%, G9a inh -50%, CtBP-E1A inh 4, Six1-Eya2 blk 5, BAZ2B inh -37% and HP1b binding inh 43%.
Screening COc1cccc(-n2c(=S)sc3c(=O)n(-c4ccccc4OC)c(=S)[nH]c32)c1 returned JMJD2A Tudor inh inconclusive, G9a inh inconclusive, CtBP-E1A inh -23, Six1-Eya2 blk -13, BAZ2B inh inconclusive and HP1b binding inh -6%.
For Cc1ccc(NCc2ccc(O)c3ncccc23)c(F)c1 the results were JMJD2A Tudor inh 18µM*, JMJD2E inh-1 0.71µM*, JMJD2E inh-2 8.1µM*, FDH inh -9% and JMJD2E MALDI inh 11*.
For Cc1cc2oc(=O)cc(-c3ccccc3)c2c(C)c1-c1ccoc1 the results were G9a inh -7%.
For O=C1c2ccccc2C(=O)N1c1ccc2ncccc2c1 the results were JMJD2A Tudor inh -4% and HP1b binding inh 34%.
Cc1cc(N2CCN(c3cccc(C)c3C)CC2)n2nc(C)c(-c3ccc(Cl)cc3)c2n1 was read as JMJD2A Tudor inh -7%, G9a inh -19%[59 µM], BAZ2B inh -5% and HP1b binding inh 54%.
Screening O=C(OCC(=O)N1CCc2ccccc2C1)c1cccc([N+](=O)[O-])c1 returned JMJD2A Tudor inh -17%, G9a inh -3%[59 µM], Six1-Eya2 blk 7, BAZ2B inh -31% and HP1b binding inh 1%.
O=C(Nc1ccc(O)c2ncccc12)c1ccccc1F was read as JMJD2A Tudor inh 28µM*, JMJD2E inh-1 7.1µM*, JMJD2E inh-2 7.1µM*, FDH inh -18% and JMJD2E MALDI inh 25*.
`Oc1cc(NCc2ccc(F)cc2)cc2cccnc12` gave JMJD2A Tudor inh -28%, G9a inh 0%[12.7 µM], BAZ2B inh inconclusive, HP1b binding inh 40%, JMJD2E inh-1 36µM*, JMJD2E inh-2 inconclusive, FDH inh -36% and JMJD2E MALDI inh 75*.
O=S(=O)(Nc1ccccc1)c1ccc(O)c2ncccc12 was read as JMJD2E inh-1 9.1µM*, JMJD2E inh-2 9.1µM* and FDH inh -27%.
`Oc1c(CN2CCCCC2)cc(COCc2ccccc2)c2cccnc12` gave JMJD2A Tudor inh 20µM*, G9a inh inconclusive, CtBP-E1A inh -3, Six1-Eya2 blk -85*, BAZ2B inh 6.3µM*, HP1b binding inh 19%, JMJD2E inh-1 4µM*, JMJD2E inh-2 4µM* and FDH inh -27%.
`COc1ccc([C@@H]2C[C@H]3[C@@H](CN2S(=O)(=O)c2ccccc2)C(=O)C[C@@H](c2ccc(OC)cc2)N3S(=O)(=O)c2ccccc2)cc1` gave CtBP-E1A inh -5 and Six1-Eya2 blk -2.

Screening results deposited in PubChem by National Center for Advancing Translational Sciences (NCATS).
